# According to the supplement of paper PMC3334620:
# Over roughly 33,000 sequences, “E-score (-0.5 to 0.5)” has its median near -0.054; the highest 2% begin near 0.39. The sample holds the highest values, similar sequences and a random draw of the others, so the mix is not that of the screen.
# Target: Ylr278c (UniProt Q05854)
# Experiment: PBM E-score (8-mer binding enrichment) (E-score (-0.5 to 0.5)); higher = stronger / more preferred TF binding
# Settings: protein concentration: 200 nM; construct: GST-DNA-binding domain
# Procedure, shortened: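 Universal all-10-mer Agilent arrays, fresh or stripped once, were converted to double-stranded form by primer extension. GST-tagged yeast transcription factors from PURExpress in vitro transcription/translation, full-length or DNA-binding domain only, were applied at about 100-200 nM and detected with fluorescent anti-GST. After masliner normalisation, the Universal PBM Analysis Suite scored each ungapped eight-base word together with its reverse complement by E-score.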
# Chain of UniProt Q05854 (Q05854 whole entry): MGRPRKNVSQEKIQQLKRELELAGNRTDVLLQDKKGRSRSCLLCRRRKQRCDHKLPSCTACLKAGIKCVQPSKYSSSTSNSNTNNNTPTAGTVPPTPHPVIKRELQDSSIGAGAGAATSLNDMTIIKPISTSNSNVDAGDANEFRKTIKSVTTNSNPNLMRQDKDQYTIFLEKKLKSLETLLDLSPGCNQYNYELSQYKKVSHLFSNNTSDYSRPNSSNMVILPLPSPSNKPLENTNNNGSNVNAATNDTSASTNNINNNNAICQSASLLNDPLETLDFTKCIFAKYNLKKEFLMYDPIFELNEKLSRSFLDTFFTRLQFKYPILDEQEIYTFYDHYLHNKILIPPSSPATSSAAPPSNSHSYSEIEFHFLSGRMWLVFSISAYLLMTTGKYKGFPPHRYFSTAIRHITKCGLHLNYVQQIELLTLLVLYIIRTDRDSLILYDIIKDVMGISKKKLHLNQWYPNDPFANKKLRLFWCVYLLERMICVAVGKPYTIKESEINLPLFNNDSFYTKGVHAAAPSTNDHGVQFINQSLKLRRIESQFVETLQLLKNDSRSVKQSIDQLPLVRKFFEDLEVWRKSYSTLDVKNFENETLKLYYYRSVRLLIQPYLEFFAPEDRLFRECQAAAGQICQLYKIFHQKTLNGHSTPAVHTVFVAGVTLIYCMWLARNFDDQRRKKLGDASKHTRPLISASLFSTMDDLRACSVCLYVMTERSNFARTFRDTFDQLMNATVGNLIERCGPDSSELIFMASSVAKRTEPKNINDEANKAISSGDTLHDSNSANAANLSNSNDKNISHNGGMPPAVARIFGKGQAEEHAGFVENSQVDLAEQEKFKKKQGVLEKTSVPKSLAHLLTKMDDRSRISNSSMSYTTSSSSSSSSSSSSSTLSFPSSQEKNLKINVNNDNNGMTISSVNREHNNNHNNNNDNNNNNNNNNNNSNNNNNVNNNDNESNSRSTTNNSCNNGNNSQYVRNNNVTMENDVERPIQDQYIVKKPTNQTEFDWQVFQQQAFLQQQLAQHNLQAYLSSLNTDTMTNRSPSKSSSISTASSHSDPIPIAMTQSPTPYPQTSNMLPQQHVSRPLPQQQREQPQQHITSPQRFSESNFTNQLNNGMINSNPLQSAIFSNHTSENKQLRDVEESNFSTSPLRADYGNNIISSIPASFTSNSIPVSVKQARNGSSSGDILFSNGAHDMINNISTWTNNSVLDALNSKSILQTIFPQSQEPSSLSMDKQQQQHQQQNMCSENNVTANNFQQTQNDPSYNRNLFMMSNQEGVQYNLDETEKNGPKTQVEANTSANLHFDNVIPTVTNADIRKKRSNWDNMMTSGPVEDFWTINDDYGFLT
row,Sequence,PBM E-score
1,CCGGATCA,0.385
2,ACGGAGCC,0.385
3,TCGGAACA,0.417
4,AGCGTCTC,0.0181
5,AACCTCAT,-0.143
6,AAAGTCCG,0.482
7,CGGCCGGC,0.409
8,CGACTCCA,-0.0167
9,AACACTTG,-0.16
10,CATTTCCA,-0.0597
11,ATGCTCCA,-0.0254
12,AAAGATTG,-0.146
13,CAGGGGAC,-0.151
14,ATGAATTA,-0.228
15,CACCCCCG,0.145
16,CAACTGCA,-0.174
17,ACCCCGAG,0.319
18,GAGCCGCA,0.0873
19,ACTCCGAG,0.478
20,GTTCCGTA,0.264
21,AAGTTACT,0.0192
22,ACTTTGCC,0.0108
23,AACTGCCA,-0.249
24,CGGACCGA,0.409
25,ACCTCCGC,0.425

row,Sequence,PBM E-score
1,TATCCCGA,0.258
2,AGGCCGGA,0.419
3,AAACACCT,-0.135
4,ACTAGCTC,-0.157
5,ACGGAACA,0.27
6,GCCGCGGA,0.409
7,CGGATGTA,0.307
8,GACTTGAC,-0.059
9,CTCTGTTC,-0.0823
10,GACTGGAA,-0.161
11,AAGTCCTA,0.0365
12,ATCCGAAC,0.344
13,CACCGTGC,-0.0579
14,CCGGCGCC,0.422
15,CAAGATCC,0.167
16,ACCGAGAA,0.109
17,CAGGGCCG,0.181
18,AACCTAGT,-0.00542
19,ATTTTCCG,0.421
20,CGACTGTA,-0.139
21,GACCGGAA,0.389
22,CGACGCGC,0.21
23,CATTCGGA,0.339
24,TGGAGCAA,-0.111
25,TGTGGAAA,-0.0101

row,Sequence,PBM E-score
1,ACTACTCG,0.0653
2,AACCGGAT,0.367
3,ATTTCGGC,0.275
4,CCACCGAA,-0.0526
5,CATTCCGG,0.384
6,ATCCGGGG,0.414
7,ATGCGCTC,-0.034
8,ACTGCTCT,-0.15
9,ATCGCCGA,0.373
10,CTCCGGAA,0.479
11,CATCTCCC,0.216
12,ATGCTTCC,-0.0282
13,CGCCTCCG,0.398
14,AGCCGCAC,-0.0107
15,AGATCCGC,0.37
16,TACCGGTA,0.246
17,ATATCGGG,0.313
18,AACGGAAC,0.322
19,CGGCCCCC,0.173
20,CGGAGGTC,0.443
21,GTTCGGCA,0.134
22,AGAGTTAC,-0.362
23,AAGAGAGT,-0.0766
24,ATTTCCAG,0.0814
25,CCGCTCCC,0.191

row,Sequence,PBM E-score
1,CGCCAAAC,0.0632
2,GGGATATA,0.151
3,GGCCGAAA,0.254
4,AATTCTGT,-0.0602
5,ATCCGAGG,0.274
6,AGTCCAAA,-0.107
7,AGCCTGGC,-0.226
8,CTTGGCGA,-0.203
9,ATACCCCA,0.00063
10,GAACCGGA,0.426
11,ATCCTCCC,0.0358
12,GTAAGAAA,-0.0755
13,ACTCTCCG,0.405
14,ACGGATCG,0.142
15,GCGATTCC,0.237
16,CGGAATAG,0.391
17,CTAACAAC,-0.0734
18,CACCGGCA,0.328
19,GGAGAGTA,0.243
20,GGACGGAC,0.359
21,ACGGGGGA,0.0207
22,ACTAAGGG,-0.0488
23,ACGCCGTC,0.276
24,GGCCGGGA,0.325
25,AGGAGCGA,-0.0963

row,Sequence,PBM E-score
1,GGGGGTTA,-0.28
2,AACGGAGA,0.393
3,AACGGACC,0.251
4,CCGGGGGA,0.378
5,ATACGGAA,0.345
6,GGGATGAC,0.0341
7,CCACTTCC,0.0941
8,CCACGGAC,0.272
9,AATCCGTG,0.26
10,ATGCGGAA,0.383
11,AACCCGGG,0.319
12,CCACTGAA,0.0461
13,GCTACAAA,-0.0551
14,ATTCTCTA,-0.0579
15,CCGGACCC,0.391
16,ACCGCGGC,0.305
17,CGGACGGC,0.313
18,GGGAGGAC,0.0177
19,ACTCCGAT,0.484
20,ACTCCACA,-0.0234
21,AAGATCTT,0.0756
22,TAAAGACA,-0.186
23,CACGGAGA,0.429
24,AACCTCCG,0.466
25,AGTCCGAG,0.43

row,Sequence,PBM E-score
1,GCATTGGA,0.0238
2,CGAGGTCC,0.333
3,CAACAAAG,-0.189
4,CAGCTCCA,-0.152
5,GAATCGCA,-0.0817
6,TCCCGGCA,0.333
7,ATCTCCCG,0.301
8,ACACCGCC,0.199
9,CGGGGTTA,0.437
10,ATCGGTCC,0.325
11,ATTCAAGG,-0.282
12,ACCGGCGG,0.402
13,AGCCGGCT,0.247
14,ATCGGAAG,0.332
15,CCCTCGGC,0.207
16,AAGGGCTG,-0.213
17,AGGCGGAG,0.39
18,GTACGGAC,0.249
19,CTCCAGCA,-0.256
20,ATCCGAGA,0.299
21,AAAGCCGG,0.391
22,ACACCGCT,0.00228
23,AATTAGCT,0.0507
24,CCTTGAAC,-0.189
25,CCCAACAA,-0.0374

row,Sequence,PBM E-score
1,ATTGGCCC,-0.211
2,AATTCCGT,0.441
3,CGAGTCCA,-0.144
4,GGCCCGGA,0.395
5,ATGCTCCG,0.425
6,AGCAAGAC,-0.0712
7,CTCTCCCA,-0.148
8,ACGGAGAA,0.434
9,TCTAAAGA,-0.115
10,ACGGCGGA,0.37
11,CACTCCCG,0.193
12,ACCGGAAA,0.369
13,CGCGGAGC,0.41
14,GAAACTCA,-0.0472
15,CGAAAGGC,0.0796
16,ATACCCCG,0.401
17,GGGCTCAA,-0.00819
18,CTAGCATC,-0.167
19,GAGGAGTA,0.0495
20,CTGTCCGC,0.14
21,GGGACAAC,-0.104
22,GGCGACGA,-0.172
23,CCCCGAGC,0.219
24,GTCTGTTA,-0.13
25,GTCCGAGA,0.416

row,Sequence,PBM E-score
1,AAAAGCCG,0.388
2,GCGGGACC,0.216
3,CGCCGAAC,0.315
4,GATAGTCA,-0.0752
5,AGCTCCTC,-0.144
6,GACCTGAC,-0.198
7,CTTTGCCC,-0.139
8,CTGGAATC,-0.0172
9,ATTCCCCC,0.162
10,CATCCCGA,0.262
11,AACCCATC,-0.0461
12,GTCCGTCA,0.289
13,GTCGGATA,0.312
14,AGCAATCA,-0.118
15,ACCCCGGG,0.404
16,CACCGCTG,-0.0372
17,ATATCTCA,0.0231
18,GAAGAGAC,0.0662
19,AGCCGGTC,0.134
20,TGGGCCCA,0.026
21,CTGGGATC,-0.101
22,GACCTCAA,-0.226
23,GCAGACGA,-0.119
24,ATTAGGGA,-0.0669
25,ATCCGATA,0.399

row,Sequence,PBM E-score
1,AGCCGGAT,0.404
2,AAGAGACT,-0.101
3,CGCCGAAG,0.365
4,ATCCGCCC,0.291
5,CCGCCGTA,0.354
6,ATAACTGG,-0.0346
7,GGAATTCC,0.441
8,CAGGAACG,-0.153
9,AGGCGTAT,-0.308
10,ATTCCGTC,0.362
11,CCTCCCGA,0.0701
12,AAAATTAT,0.214
13,GGCGCGGA,0.352
14,GCCACCAA,-0.0527
15,TCCTCAGA,0.0167
16,GGCCCGCA,0.188
17,CATCGGGG,0.314
18,GTGGCGGA,0.35
19,CTACACGC,-0.235
20,AAACCCTC,-0.0128
21,GTCCGACA,0.393
22,AATATCTC,0.0682
23,CTCTGACC,-0.148
24,CAGGAACA,-0.157
25,AATATGAA,0.0372

row,Sequence,PBM E-score
1,CATCCGAG,0.193
2,AGCGTGGC,-0.0918
3,AATTCGGC,0.157
4,AGCGGATA,0.287
5,CCCCTTAG,0.0521
6,TGGACGAA,-0.116
7,ACGCCGCC,0.279
8,GTCTCGGA,0.385
9,CGATTCCA,0.056
10,CAAGTATC,-0.152
11,AGTTGTGG,-0.0534
12,AAACTCTG,-0.126
13,CTGAGATC,-0.196
14,TCCCCGGA,0.435
15,CATGCTGC,-0.0378
16,ATCGGAAC,0.406
17,CCCCCGAA,0.184
18,GTGTCGCA,0.00208
19,CGCCGAAA,0.358
20,GAGGATAC,-0.125
21,CAGTCGAA,-0.212
22,GAGCAAAC,0.0239
23,CGTCCATC,0.145
24,ATGTCCGC,0.403
25,AGGTCCGC,0.333

row,Sequence,PBM E-score
1,AGCTCCGG,0.458
2,AATTCGGG,0.215
3,AATACCGC,0.268
4,GATCCGCC,0.276
5,CACTACGG,0.201
6,CAAACTCC,0.434
7,CGATTTTC,0.153
8,AAAGGCCG,0.37
9,ACAAGACA,-0.0802
10,GTCTAAAC,0.0271
11,ATATCGGC,0.319
12,GCTCGGGA,0.174
13,ATCCGAGC,0.266
14,ATCCGAAG,0.301
15,CCATTCAC,-0.042
16,CCCCGTCC,0.252
17,CGCCCAAC,0.0317
18,ATCCCTAA,-0.254
19,GATTCTAC,0.107
20,CAGTGCGG,0.257
21,CACTCCGG,0.46
22,CCGCCGGA,0.462
23,ACTCCCCT,0.174
24,TGCCGAAA,0.325
25,CAACAGAG,-0.0308

row,Sequence,PBM E-score
1,GGTTCGGA,0.42
2,TATTCGGA,0.408
3,ATCCCGTA,0.158
4,AGGCCACG,-0.0792
5,AAGTCCGC,0.46
6,CGGGGGTA,0.334
7,TATATGCA,-0.245
8,ATTTGTCA,-0.182
9,CGGACCCG,0.394
10,CTGTCGGA,0.404
11,ATCGGATG,0.329
12,CCCACCGG,0.41
13,AGAATTCC,0.283
14,TGTCGGAA,0.384
15,CGACCGGC,0.248
16,AGGAACTA,-0.0554
17,ATCTGACG,-0.134
18,GTTGCTTA,-0.107
19,AGCCCGGC,0.332
20,CGGAGACA,0.39
21,CAGGCTGG,-0.0868
22,TAGCCGAA,0.141
23,AGGCCGGG,0.258
24,ACTCCAGA,-0.112
25,ACAGGCAA,-0.209

row,Sequence,PBM E-score
1,TCATCGCA,-0.0812
2,GGGAATAA,0.261
3,CAACTCCC,0.154
4,ACTCTCCA,-0.0794
5,CTTACCTC,-0.0434
6,AGTGGTGG,-0.158
7,GATCCTGC,-0.00417
8,AAACCGGC,0.356
9,GCCGGACC,0.376
10,ACGGACTA,0.315
11,AGTCCAAG,-0.236
12,CAGTCCGA,0.402
13,ATCGGACA,0.419
14,TACGGAAA,0.3
15,CAGGCGGA,0.327
16,GCCGGCGC,0.396
17,GCGGGATA,0.266
18,AAATACGG,0.14
19,TCCACGGA,0.406
20,AAGCCACG,-0.0652
21,TGGAATAA,-0.0106
22,CCCCCGGA,0.395
23,ATCGCCGC,0.295
24,GAGTTCCC,0.0904
25,AAGTTCAT,0.154

row,Sequence,PBM E-score
1,GATCGGTA,0.265
2,CTTCCGGA,0.451
3,ATTGTCCG,0.452
4,GCGGGGTA,0.323
5,CAATTCCG,0.465
6,CGTATTTA,0.0653
7,CAGTCATG,-0.129
8,ACGGCGCC,0.184
9,CTGACATC,-0.0317
10,AGGCCGGC,0.342
11,AATTCCGG,0.48
12,GCCCGGAA,0.423
13,ATAGTCCA,-0.109
14,AAATCCAG,-0.0486
15,GACGGAGA,0.453
16,GGCAGCGA,0.0771
17,CCGCTTTC,0.211
18,CGTTCGCC,0.145
19,AGGTCCAA,-0.179
